The results in this text go back to publication PMC7862700, “An all-to-all approach to the identification of sequence-specific readers for epigenetic DNA modifications on cytosine”.

Holding throughout (assay): DAPPL (digital affinity profiling via proximity ligation, sequencing); 10 mM Tris-HCl pH 7.5, 50 mM NaCl, 1 mM DTT, 4% glycerol, room temperature, 30 min; GST-TFs on glutathione beads, 16-mer random dsDNA library, 0.1% formaldehyde crosslink after washing; high values mean tight binding
Settings in all cases: protein: recombinant; tags: N-terminal GST; dsDNA, one strand shown

One test concerns the target T1, FLI1 (Homo sapiens, UniProt Q01543 1-452).
T1 sequence: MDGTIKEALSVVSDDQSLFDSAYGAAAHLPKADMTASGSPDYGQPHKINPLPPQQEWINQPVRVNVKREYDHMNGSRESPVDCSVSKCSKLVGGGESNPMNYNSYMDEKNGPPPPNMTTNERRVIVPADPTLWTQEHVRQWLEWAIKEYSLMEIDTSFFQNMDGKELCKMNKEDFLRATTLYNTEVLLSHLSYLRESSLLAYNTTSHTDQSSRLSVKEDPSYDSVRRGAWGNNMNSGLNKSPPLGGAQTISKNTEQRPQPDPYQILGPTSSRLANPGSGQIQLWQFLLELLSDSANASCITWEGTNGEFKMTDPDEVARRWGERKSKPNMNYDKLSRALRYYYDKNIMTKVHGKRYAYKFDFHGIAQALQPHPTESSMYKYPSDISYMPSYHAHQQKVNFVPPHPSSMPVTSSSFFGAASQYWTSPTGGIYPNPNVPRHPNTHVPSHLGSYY
In a few lines:
(§1)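 A tag-only sample was pooled with DNA-barcoded human transcription factors that had been expressed in yeast as GST fusions and captured on glutathione beads. The pools were incubated for 30 min at room temperature with 200 nmole of a random double-stranded 16-mer DNA library in Tris/NaCl/DTT/glycerol buffer, then washed, crosslinked with 0.1% formaldehyde, proximity-ligated (BsaI/T4 ligase, 1 h, 37 °C), PCR-amplified and sequenced on an Illumina NextSeq500. Binding signal is each hexamer's read frequency for a factor divided by its frequency for the tag-only sample.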

The target in a further test is T2, ELK1 (Homo sapiens, UniProt P19419 1-428).
T2 sequence: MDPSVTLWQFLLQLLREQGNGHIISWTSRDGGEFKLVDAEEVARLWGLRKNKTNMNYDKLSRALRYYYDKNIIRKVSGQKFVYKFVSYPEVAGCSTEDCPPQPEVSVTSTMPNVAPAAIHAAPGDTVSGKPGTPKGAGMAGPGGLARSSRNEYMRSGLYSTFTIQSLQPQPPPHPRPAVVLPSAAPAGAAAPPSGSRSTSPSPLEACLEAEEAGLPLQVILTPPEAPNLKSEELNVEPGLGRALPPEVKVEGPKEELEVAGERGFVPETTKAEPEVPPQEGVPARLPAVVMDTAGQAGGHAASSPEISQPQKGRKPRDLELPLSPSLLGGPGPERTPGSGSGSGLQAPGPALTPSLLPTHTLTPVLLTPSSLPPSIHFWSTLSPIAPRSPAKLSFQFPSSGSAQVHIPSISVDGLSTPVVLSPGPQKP
In a few lines: as §1

For a further test, the target named is T3, GABPA (Homo sapiens, UniProt Q06546 1-454).
T3 sequence: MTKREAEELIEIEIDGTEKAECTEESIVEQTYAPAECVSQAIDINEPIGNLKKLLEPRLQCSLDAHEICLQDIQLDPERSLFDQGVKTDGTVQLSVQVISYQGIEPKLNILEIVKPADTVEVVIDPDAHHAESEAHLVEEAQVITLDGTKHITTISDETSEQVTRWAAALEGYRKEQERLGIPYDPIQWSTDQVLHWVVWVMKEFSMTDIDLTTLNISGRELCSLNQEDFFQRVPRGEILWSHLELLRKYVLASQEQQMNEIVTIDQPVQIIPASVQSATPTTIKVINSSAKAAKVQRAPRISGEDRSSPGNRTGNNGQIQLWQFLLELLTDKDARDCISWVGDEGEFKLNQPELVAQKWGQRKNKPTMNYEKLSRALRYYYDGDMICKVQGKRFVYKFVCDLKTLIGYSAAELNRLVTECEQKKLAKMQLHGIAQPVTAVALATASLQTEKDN
The gist of the method:
as §1

Another test has as its target T4, ERG (Homo sapiens, UniProt P11308 1-479).
T4 sequence: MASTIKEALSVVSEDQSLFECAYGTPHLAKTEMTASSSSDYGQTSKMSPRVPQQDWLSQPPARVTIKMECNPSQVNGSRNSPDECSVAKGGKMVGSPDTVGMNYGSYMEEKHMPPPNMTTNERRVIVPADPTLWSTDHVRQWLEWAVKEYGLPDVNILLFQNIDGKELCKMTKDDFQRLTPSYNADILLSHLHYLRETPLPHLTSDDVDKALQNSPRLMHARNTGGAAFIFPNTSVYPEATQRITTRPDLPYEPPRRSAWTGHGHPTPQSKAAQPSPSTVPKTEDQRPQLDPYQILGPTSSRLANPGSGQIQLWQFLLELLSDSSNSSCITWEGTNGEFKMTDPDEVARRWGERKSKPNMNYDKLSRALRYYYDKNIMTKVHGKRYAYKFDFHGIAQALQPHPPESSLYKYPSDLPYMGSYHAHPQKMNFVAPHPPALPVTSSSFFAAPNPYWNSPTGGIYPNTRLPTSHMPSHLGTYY
In a few lines:
as §1

The target in the next test is ELF1 (Homo sapiens, UniProt P32519 1-619). In a few lines:
as §1

Another test deals with T5, EHF (Homo sapiens, UniProt Q9NZC4 1-300).
T5 sequence: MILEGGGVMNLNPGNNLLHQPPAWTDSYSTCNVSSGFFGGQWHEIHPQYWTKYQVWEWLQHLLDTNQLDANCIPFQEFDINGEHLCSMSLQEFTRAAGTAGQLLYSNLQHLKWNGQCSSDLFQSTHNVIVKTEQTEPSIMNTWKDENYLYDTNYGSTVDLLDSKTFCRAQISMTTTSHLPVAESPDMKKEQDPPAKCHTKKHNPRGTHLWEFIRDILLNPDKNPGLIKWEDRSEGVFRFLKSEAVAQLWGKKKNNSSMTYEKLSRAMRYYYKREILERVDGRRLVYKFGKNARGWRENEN
In a few lines: as §1

The next test addresses SPI1 (Homo sapiens, UniProt P17947 1-270). In a few lines: as §1
In a further test the target is SPIB (Homo sapiens, UniProt Q01892 1-262). In a few lines:
as §1

The next test deals with T6, ELK3 (Homo sapiens, UniProt P41970 1-407).
T6 sequence: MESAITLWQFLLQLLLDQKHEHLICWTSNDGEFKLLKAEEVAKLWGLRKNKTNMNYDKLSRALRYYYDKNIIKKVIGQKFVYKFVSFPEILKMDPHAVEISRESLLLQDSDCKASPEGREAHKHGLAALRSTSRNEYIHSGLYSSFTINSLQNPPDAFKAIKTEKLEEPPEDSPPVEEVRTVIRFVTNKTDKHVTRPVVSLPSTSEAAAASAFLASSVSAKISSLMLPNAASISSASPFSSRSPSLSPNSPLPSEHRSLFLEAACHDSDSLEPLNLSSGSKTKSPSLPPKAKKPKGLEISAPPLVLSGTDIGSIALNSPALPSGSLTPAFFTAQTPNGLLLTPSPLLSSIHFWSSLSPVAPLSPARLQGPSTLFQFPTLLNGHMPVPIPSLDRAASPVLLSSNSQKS
In a few lines:
as §1

Chain of ELF1 (P32519 whole entry): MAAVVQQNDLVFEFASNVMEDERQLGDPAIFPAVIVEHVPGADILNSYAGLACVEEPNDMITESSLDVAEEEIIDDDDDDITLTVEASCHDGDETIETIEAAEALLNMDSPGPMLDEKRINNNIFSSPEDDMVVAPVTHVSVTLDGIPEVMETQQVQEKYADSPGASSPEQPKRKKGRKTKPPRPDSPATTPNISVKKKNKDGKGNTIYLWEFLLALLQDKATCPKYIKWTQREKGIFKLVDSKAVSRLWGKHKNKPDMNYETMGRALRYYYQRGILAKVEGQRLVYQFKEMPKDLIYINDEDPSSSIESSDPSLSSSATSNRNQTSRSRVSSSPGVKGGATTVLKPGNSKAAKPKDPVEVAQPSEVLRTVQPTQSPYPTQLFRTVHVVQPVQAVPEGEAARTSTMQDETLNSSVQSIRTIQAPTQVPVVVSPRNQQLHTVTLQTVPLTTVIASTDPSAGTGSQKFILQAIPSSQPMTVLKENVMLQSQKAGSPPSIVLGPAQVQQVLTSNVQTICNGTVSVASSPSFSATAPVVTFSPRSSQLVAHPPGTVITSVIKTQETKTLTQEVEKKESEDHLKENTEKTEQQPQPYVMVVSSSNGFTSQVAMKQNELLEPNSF
Chain of SPIB (Q01892 whole entry): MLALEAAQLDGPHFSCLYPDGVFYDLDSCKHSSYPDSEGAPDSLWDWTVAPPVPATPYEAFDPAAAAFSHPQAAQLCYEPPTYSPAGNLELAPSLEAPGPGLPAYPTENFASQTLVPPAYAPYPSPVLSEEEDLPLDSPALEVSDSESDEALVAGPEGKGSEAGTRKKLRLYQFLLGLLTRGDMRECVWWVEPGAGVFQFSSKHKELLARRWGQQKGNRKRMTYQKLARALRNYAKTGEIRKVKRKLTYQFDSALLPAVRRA

TTCTAG: the binding signal is 1.27 fold enrichment (6-mer frequency, TF over GST control) in the test with FLI1; 1.26 fold enrichment (6-mer frequency, TF over GST control) in the test with ELK1; 1.38 fold enrichment (6-mer frequency, TF over GST control) in the test with GABPA; 1.33 fold enrichment (6-mer frequency, TF over GST control) with ERG; 1.25 fold enrichment (6-mer frequency, TF over GST control) in the test with ELF1; 1.2 fold enrichment (6-mer frequency, TF over GST control) in the test with EHF. Moreover, the binding signal was 1.2 fold enrichment (6-mer frequency, TF over GST control) with SPI1; 1.14 fold enrichment (6-mer frequency, TF over GST control) with SPIB; 1.3 fold enrichment (6-mer frequency, TF over GST control) in the test with ELK3.
With CATCCC, the binding signal with FLI1 was 1.39 fold enrichment (6-mer frequency, TF over GST control); with ELK1, 1.22 fold enrichment (6-mer frequency, TF over GST control); with GABPA, 1.24 fold enrichment (6-mer frequency, TF over GST control); in the test with ERG, 1.29 fold enrichment (6-mer frequency, TF over GST control); in the test with ELF1 it was 1.29 fold enrichment (6-mer frequency, TF over GST control); with EHF it was 1.29 fold enrichment (6-mer frequency, TF over GST control). Also, the binding signal was 1.25 fold enrichment (6-mer frequency, TF over GST control) in the test with SPI1; 1.26 fold enrichment (6-mer frequency, TF over GST control) in the test with SPIB; 1.24 fold enrichment (6-mer frequency, TF over GST control) with ELK3.
For the sequence TACTAT, the binding signal was 1.5 fold enrichment (6-mer frequency, TF over GST control) with FLI1; 1.24 fold enrichment (6-mer frequency, TF over GST control) with ELK1; 1.44 fold enrichment (6-mer frequency, TF over GST control) in the test with GABPA; 1.33 fold enrichment (6-mer frequency, TF over GST control) with ERG; 1.31 fold enrichment (6-mer frequency, TF over GST control) with ELF1; 1.39 fold enrichment (6-mer frequency, TF over GST control) with EHF. Moreover, the binding signal in the test with SPI1 was 1.3 fold enrichment (6-mer frequency, TF over GST control); in the test with SPIB it was 1.42 fold enrichment (6-mer frequency, TF over GST control); with ELK3, 1.24 fold enrichment (6-mer frequency, TF over GST control).
Consider TTATTG, for which the binding signal was 1.24 fold enrichment (6-mer frequency, TF over GST control) with FLI1; 1.27 fold enrichment (6-mer frequency, TF over GST control) with ELK1; 1.28 fold enrichment (6-mer frequency, TF over GST control) in the test with GABPA; 1.24 fold enrichment (6-mer frequency, TF over GST control) with ERG; 1.3 fold enrichment (6-mer frequency, TF over GST control) in the test with ELF1; 1.29 fold enrichment (6-mer frequency, TF over GST control) with EHF. The binding signal is 1.18 fold enrichment (6-mer frequency, TF over GST control) in the test with SPI1; 1.31 fold enrichment (6-mer frequency, TF over GST control) in the test with SPIB; 1.38 fold enrichment (6-mer frequency, TF over GST control) with ELK3.
Take ACATTT: the binding signal with FLI1 was 1.63 fold enrichment (6-mer frequency, TF over GST control); in the test with ELK1, 1.48 fold enrichment (6-mer frequency, TF over GST control); with GABPA it was 1.43 fold enrichment (6-mer frequency, TF over GST control); with ERG, 1.56 fold enrichment (6-mer frequency, TF over GST control); with ELF1 it was 1.46 fold enrichment (6-mer frequency, TF over GST control); with EHF it was 1.49 fold enrichment (6-mer frequency, TF over GST control). Moreover, the binding signal was 1.41 fold enrichment (6-mer frequency, TF over GST control) with SPI1; 1.53 fold enrichment (6-mer frequency, TF over GST control) with SPIB; 1.36 fold enrichment (6-mer frequency, TF over GST control) with ELK3.
With TAAACT, the binding signal with FLI1 was 1.13 fold enrichment (6-mer frequency, TF over GST control); with ELK1, 1.24 fold enrichment (6-mer frequency, TF over GST control); in the test with GABPA it was 1.19 fold enrichment (6-mer frequency, TF over GST control); with ERG, 1.14 fold enrichment (6-mer frequency, TF over GST control); with ELF1 it was 1.13 fold enrichment (6-mer frequency, TF over GST control); with EHF, 1.15 fold enrichment (6-mer frequency, TF over GST control). In addition, the binding signal was 1.15 fold enrichment (6-mer frequency, TF over GST control) with SPI1; 1.23 fold enrichment (6-mer frequency, TF over GST control) with SPIB; 1.27 fold enrichment (6-mer frequency, TF over GST control) in the test with ELK3.
Regarding AACATT, the binding signal with FLI1 was 1.37 fold enrichment (6-mer frequency, TF over GST control); with ELK1, 1.26 fold enrichment (6-mer frequency, TF over GST control); with GABPA it was 1.35 fold enrichment (6-mer frequency, TF over GST control); in the test with ERG, 1.25 fold enrichment (6-mer frequency, TF over GST control); with ELF1, 1.29 fold enrichment (6-mer frequency, TF over GST control); in the test with EHF it was 1.33 fold enrichment (6-mer frequency, TF over GST control). In addition, the binding signal in the test with SPI1 is 1.17 fold enrichment (6-mer frequency, TF over GST control); with SPIB, 1.34 fold enrichment (6-mer frequency, TF over GST control); in the test with ELK3, 1.25 fold enrichment (6-mer frequency, TF over GST control).
Regarding CTGGAA, the binding signal with FLI1 is 1.22 fold enrichment (6-mer frequency, TF over GST control); in the test with ELK1 it was 1.25 fold enrichment (6-mer frequency, TF over GST control); with GABPA, 1.33 fold enrichment (6-mer frequency, TF over GST control); with ERG, 1.27 fold enrichment (6-mer frequency, TF over GST control); with ELF1, 1.19 fold enrichment (6-mer frequency, TF over GST control); in the test with EHF, 1.2 fold enrichment (6-mer frequency, TF over GST control). Also, the binding signal with SPI1 is 1.26 fold enrichment (6-mer frequency, TF over GST control); with SPIB, 1.31 fold enrichment (6-mer frequency, TF over GST control); in the test with ELK3, 1.31 fold enrichment (6-mer frequency, TF over GST control).
